Anthrax LF prot: anthrax lethal factor protease inhibition; multiplex microsphere protease cleavage assay, LF; inhibition, % at 10 µM; 360,000 compounds, 0.12% hits; also: plate controls were buffer without enzyme for full effect and enzyme alone for no effect
Target sequence (P15917 whole entry, looked up): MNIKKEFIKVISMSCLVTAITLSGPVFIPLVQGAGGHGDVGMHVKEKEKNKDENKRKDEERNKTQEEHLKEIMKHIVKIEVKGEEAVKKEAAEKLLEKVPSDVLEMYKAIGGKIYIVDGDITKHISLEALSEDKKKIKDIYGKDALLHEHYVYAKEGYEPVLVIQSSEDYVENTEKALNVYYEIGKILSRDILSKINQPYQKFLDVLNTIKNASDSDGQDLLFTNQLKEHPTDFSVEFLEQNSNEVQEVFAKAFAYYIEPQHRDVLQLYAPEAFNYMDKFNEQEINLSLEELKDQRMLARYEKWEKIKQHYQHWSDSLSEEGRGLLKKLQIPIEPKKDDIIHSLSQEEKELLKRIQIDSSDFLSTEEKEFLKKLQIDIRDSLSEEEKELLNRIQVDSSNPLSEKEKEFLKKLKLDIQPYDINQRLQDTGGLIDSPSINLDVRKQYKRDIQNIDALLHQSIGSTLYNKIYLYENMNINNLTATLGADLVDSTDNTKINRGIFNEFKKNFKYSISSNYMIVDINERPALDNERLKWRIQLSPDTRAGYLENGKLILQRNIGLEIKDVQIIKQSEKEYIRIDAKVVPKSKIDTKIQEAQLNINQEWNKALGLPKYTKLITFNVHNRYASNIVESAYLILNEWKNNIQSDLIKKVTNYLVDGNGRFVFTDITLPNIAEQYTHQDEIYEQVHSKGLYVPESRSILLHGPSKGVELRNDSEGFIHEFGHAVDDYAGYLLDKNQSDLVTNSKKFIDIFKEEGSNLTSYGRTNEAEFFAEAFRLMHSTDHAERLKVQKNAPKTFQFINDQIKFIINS
BoNT A protease: inhibitors of Botulinum neurotoxin A light chain protease; 360,000 compounds, 0.17% hits; multiplex microsphere protease substrate cleavage, flow cytometry; AID 588499; inhibition, % at 10 µM; also: plate controls were buffer without enzyme for full effect and enzyme alone for no effect
Vc quorum ag: induces V. cholerae light production without autoinducers | V. cholerae BH1578 lux reporter, luminescence, 6 h | activation, % at 18.7 µM | 350,000 compounds, 0.16% hits | AID 588436; in the data active = activation mostly above about 9.7%, no sharp cut-off; inconclusive = no clear call, values can overlap the other calls; inactive = mostly below about 3.7%
Bead autofluor: compound fluorescence in toxin protease inhibitor counterscreen. compound autofluorescence counterscreen, microsphere flow cytometry; stronger effect = higher value. fluorescence intensity (no concentration beside the values). 360,000 compounds, 3.1% hits. AID 624483; in the data active = fluorescence intensity above about 16000; inconclusive = no clear call, values can overlap the other calls
BoNT F protease: inhibitors of Botulinum neurotoxin F light chain protease; inhibition, % at 10 µM; 360,000 compounds, 0.22% hits; Multiplex microsphere protease cleavage assay, flow cytometry; AID 588497; in the data active = inhibition above about 35%, passing the limit was not always enough; inconclusive = no clear call, values can overlap the other calls; also: plate controls were buffer without enzyme for full effect and enzyme alone for no effect
Active calls of the source: *; i = inactive; ? = inconclusive; nt = not tested or not shown. Most compounds without a hit are left out; they make up all but 3.5% or so of the library. Rule as the data show it, unless noted: active = inhibition above about 30%; inconclusive = no clear call, values can overlap the other calls; inactive = below that.

SMILES | Anthrax LF prot | BoNT A protease | Vc quorum ag | Bead autofluor | BoNT F protease
CCN1Cc2c(/C=C/c3ccccc3)nc3ccc(OC)cc3c2N(c2cccc(Cl)c2)C1 | 13 | 53* | -2 | 4228 | -8
CCCN(CCC)C(=O)CC(c1ccc(F)cc1)c1ccco1 (configuration not stated) | -4 | 1 | i | 3271 | 3
N#CC(c1cccc(C(F)(F)F)c1)(c1ncc(C(F)(F)F)cc1Cl)N1CCOCC1 (configuration not stated) | -6 | 0 | 0 | 23108* | -2
Cc1cccc(CSc2nc3c(c(=O)[nH]2)CCC3)c1 | -2 | 0 | 1 | 2569 | -8
COc1ccc(N2CCN(C(=O)CSc3nnc4c(C)cc5cc(C)ccc5n34)CC2)cc1 | -1 | -1 | i | 23987* | -4
O=C(NCCCn1ccnc1)c1ccco1 | -4 | -4 | 5 | 24362* | -6
O=C(CCN1C(=O)[C@@H]2Cc3ccccc3CN2C1=O)N[C@@H](C(=O)O)c1ccccc1 | -5 | 0 | 0 | 5452 | 2
CC(C)CCN1CCNC(=O)C1CC(=O)N(C)CCCN1CCOCC1 (configuration not stated) | -3 | 4 | -1 | 4592 | 0
COc1ccccc1NC(=O)CN(Cc1ccco1)C(=O)c1cccs1 | -4 | 0 | i | 23213* | 0
O=C(NCCN1CCCCC1)Nc1ccc(Br)cc1 | 0 | -1 | i | 3565 | 4
COc1ccc(-c2cn3c(C)c(C(=O)N4CCCc5ccccc54)sc3n2)cc1 | 0 | -1 | 0 | 5869 | -2
O=C1CN(C(=O)COC(=O)c2oc3ccccc3c2COc2ccccc2)c2ccccc2N1 | -2 | -1 | -4 | 22869* | -4
Cn1c(=O)c2c(nc(N3CCNCC3)n2Cc2ccccc2Cl)n(C)c1=O | -1 | 0 | 0 | 2687 | -2
O=C(NCCCN1CCN(Cc2ccccc2)CC1)C1CCN(S(=O)(=O)N2CCC3(CC2)OCCO3)CC1 | 4 | -5 | 0 | 21569* | 23
CSc1nc(C)cc(OCCNS(=O)(=O)c2ccc(C)cc2)n1 | -7 | -6 | -1 | 17261* | -7
Cc1cc(C)n2c(SCc3ccc(C#N)cc3)nnc2n1 | -2 | 1 | -5 | 22207* | 3
O=C(NC1CCN(Cc2ccc(Cl)cc2)CC1)c1cn(-c2ccccc2)nc1-c1cccnc1 | -9 | 0 | i | 21980* | 7
O=C(COc1ccccc1F)c1ccc(O)cc1O | -5 | 4 | 1 | 20781* | 6
CCCCCn1c(CN(C)Cc2ccccc2)nc2c1c(=O)n(C)c(=O)n2C | -5 | -1 | i | 23164* | -2
Cc1ccc(-n2c(C3CC3c3ccc(Cl)cc3)n[nH]c2=S)cc1 (configuration not stated) | 1 | -4 | 0 | 23745* | -6
O=C(COC(=O)c1cc(-c2ccccn2)nc2ccccc12)Nc1ncc(C(F)(F)F)cc1Cl | -7 | 0 | 0 | 3986 | -2
CCOC(=O)c1cc(C(=O)OCC)c(=O)[nH]c1N1CCCCC1 | -1 | -1 | -7 | 2218 | 0
O=C(C1=C(O)C(=O)N(CCN2CCOCC2)C1c1cccc(O)c1)c1cc2ccccc2o1 (configuration not stated) | -7 | 3 | i | 4754 | 12
Cc1ccc2[nH]cc(C(=O)CN3CCN(c4ccccn4)CC3)c2c1 | -1 | 1 | 0 | 3676 | 0
CCOCCCNC(=O)C(NC(=O)Cc1cccs1)c1ccc(Cl)cc1 (configuration not stated) | -2 | 0 | 1 | 3467 | 3
SMILES | Anthrax LF prot | BoNT A protease | Vc quorum ag | Bead autofluor | BoNT F protease
Oc1ccc2ccccc2c1C1Nc2cccc3cccc(c23)N1 | -7 | -1 | i | 23653* | -10
O=C1C2ON(c3ccccc3)C(c3ccncc3)C2C(=O)N1c1ccc(Br)cc1 (configuration not stated) | 2 | ? | -3 | 20513* | -1
COc1ccc(CNC(=O)CN2C(=O)C3CCCN3c3ncc(Cl)cc32)cc1 (configuration not stated) | -3 | ? | 4 | 21975* | 0
COc1cccc(NC(=O)Cn2c(=O)oc3ccccc32)c1 | -2 | -1 | -3 | 23609* | -2
CNC(=O)C1=C(C)n2c(nc3ccccc32)NC1c1ccc(OC)cc1 (configuration not stated) | -4 | 1 | 0 | 7418 | -3
COc1ccc(/C=c2\s/c(=C(/C#N)C(=O)NCc3ccco3)n(-c3ccccc3)c2=O)cc1 | -1 | 2 | -1 | 2113 | 6
OCCC1CN(Cc2cc3c(cc2Cl)OCO3)CCN1Cc1ccccc1 (configuration not stated) | -2 | -1 | -1 | 4114 | 4
CN1OC[C@@H]2CN[C@H](c3cccc(Oc4ccccc4)c3)C[C@@H]21 | 8 | 0 | 1 | 4070 | -9
CCCCn1c(N)c(Sc2ccc(Cl)cc2)c(=O)[nH]c1=O | 0 | 2 | 0 | 19647* | 4
CC(=O)c1ccc(NC(=O)C(C)Sc2ccccn2)cc1 (configuration not stated) | -2 | 1 | 0 | 4380 | 5
N#Cc1cccc(NC(=O)COc2ccc(-n3ccnc3)cc2)c1 | -3 | -1 | i | 23571* | -1
C[C@@H]1CN([C@H](C)CO)C(=O)CCCn2cc(nn2)CO[C@H]1CN(C)C(=O)Nc1cccc(Oc2ccccn2)c1 | 2 | 0 | i | 2900 | -9
Cc1ccc(C)c(OCc2cc(C(=O)N3CCN(c4ccccc4C)CC3C)no2)c1 (configuration not stated) | -4 | -1 | -1 | 6073 | -8
Cc1ccc(S(=O)(=O)NCCCCCC(=O)N(C)C)cc1 | -3 | 1 | 0 | 19200* | 2
O=C(CSc1n[nH]c(-c2ccco2)n1)N1c2ccccc2Sc2ccccc21 | -3 | 2 | -2 | 22111* | 2
S=C1NCN(Cc2cccnc2)CN1 | ? | 1 | 0 | 3668 | 35*
NC(=S)Nc1ccc(Cl)c(Cl)c1 | 52* | -1 | 0 | 4462 | ?
Cc1cccc(C)c1NC(=O)CSc1nnc(-c2ccco2)n1N | 0 | 1 | 5 | 21789* | 0
O=C(Nc1ccccc1N1CCCC1)c1cc2ccccc2o1 | -4 | -2 | nt | 10962 | -10
CCOc1cc(NC(=S)Nc2ccccc2)c(OCC)cc1NC(=O)c1ccccc1 | -3 | -2 | 4 | 23797* | -8
O=C(c1ccc(F)cc1F)N1CCN(c2n[nH]c(=O)[nH]c2=O)CC1 | 0 | -1 | 0 | 4753 | 0

From PubChem BioAssay
